From PubChem BioAssay (Tox21)
Activity calls are given as the source filed them. The call rests on the fitted dose curve; in most records, active means well fitted activation curve with a large enough effect in the repeat runs; inconclusive means weak or mixed curves; inactive means flat fitted curve, though single readings scatter.

Assay: Caspase-3/7 induction in CHO-K1 cells by small molecules, qHTS assay (AID 1346980); further: nearly all actives have a fitted effect of over 15% in size
Conditions: CHO-K1 caspase-3/7 induction, Caspase-Glo luminescence, 17 h; series mostly up to 92.4 µM; caspase-3/7 activation: at the top concentration
Description: National Center for Advancing Translational Sciences [NCATS]
NIH Chemical Genomics Center [NCGC]
U.S. Environmental Protection Agency [EPA]
National Institutes of Environmental Health Sciences [NIEHS]
National Toxicology Program [NTP]
Apoptosis is a process of programmed cell death and plays a central role in the development of multicellular organisms. It is a highly regulated process and induces cell death by activating caspases, which are the members of cysteine aspartic acid-specific protease (caspase) family. Caspases involved in apoptosis are classified by their mechanism of action as initiator caspases (caspase-2, -8, -9 and -10) and executioner caspases (caspase-3, -6, and -7). Inhibition of apoptosis results in number of cancers, autoimmune diseases, inflammatory diseases and viral infection. To identify small molecule compounds that induce apoptosis, a homogeneous, luminescent Caspase-Glo 3/7 assay was used. Wild type CHO-K1 cells were used to screen Tox21 libraries for identifying caspase-3/7 activity inducers.
CHO-K1 cells were dispensed at 1,500 per well in 5uL of culture medium into white solid bottom 1536-well plates (Corning Life Sciences, Corning, NY) using a Multidrop Combi (Thermo Scientific, Waltham, MA) dispenser. The assay plates were incubated at 37 C and 5% CO2 for 5hr, and then 23nL of compounds dissolved in DMSO and positive control were transferred using a Pintool station (Wako, San Diego, CA). The assay plates were incubated at 37C and 5% CO2 for 17hr. For caspase-3/7 activity read, 4uL of Caspase-Glo 3/7 reagent (Promega Corporation, Madison, WI) was added to each well of the assay plates using Flying Reagent Dispenser (FRD, Aurora Discovery, San Diego, CA) and incubated the assay plates at room temperature for 30min. The luminescence signal was quantified using a ViewLux plate reader (Perkin Elmer, Shelton, CT).
On the % scale 0 is the no-effect control and ±100 the full control effect.

Row | Structure (SMILES) | caspase-3/7 activation
1 | CCC(C)(CCC(C)C)C(=O)O (stereo not given) | 1.17% (inactive)
2 | O=S(O)(O)=S | 0.413% [at 8.39 µM] (inactive)
3 | CC(=O)Nc1cccc(C)c1 | 2.39% (inactive)
4 | CN=C(NC#N)Nc1ccc(C2=NNC(=O)CC2C)cc1 (stereo not given) | 0.106% [at 42.5 µM] (inactive)
5 | CCCCCCCCOS(=O)(=O)O | 0.113% (inactive)
6 | CC(C)(C)NC(N)=O | -0.892% (inactive)
7 | Oc1ccccc1-c1nnco1 | -1.42% [at 42.5 µM] (inactive)
8 | C=C(C)C(=O)OCCNC(C)(C)C | -0.776% (inactive)
9 | Cc1[nH]cnc1-c1ccc(Cl)cc1 | -1.45% [at 42.5 µM] (inactive)
10 | O=C(NCCN1CCOCC1)c1ccc(Cl)cc1 | 0.123% [at 42.5 µM] (inactive)
11 | c1ccc2nccnc2c1 | -0.0331% (inactive)
12 | O=C(O)c1cc(Cl)cc([N+](=O)[O-])c1Cl | -0.487% (inactive)
13 | NCCS | 0.0721% [at 42.5 µM] (inactive)
14 | COC(=O)[C@@H]1[C@H]2C[C@H]3c4[nH]c5ccccc5c4CCN3C[C@@H]2CC[C@@H]1O | 0.422% [at 42.5 µM] (inactive)
15 | Cc1cc2cc3c(C)cc(=O)oc3c(C)c2o1 | 0.0538% [at 42.5 µM] (inactive)
16 | COc1ccc(S(=O)(=O)N2c3ccc(Cl)cc3[C@@](O)(c3ccccc3Cl)[C@H]2C(=O)N2CCC[C@@H]2C(N)=O)cc1OC | -0.122% [at 42.5 µM] (inactive)
17 | BrCCCCCBr | 0.0748% (inactive)
18 | C=C(C)C(=O)OCCOP(=O)(O)OCCOC(=O)C(=C)C | -0.442% (inactive)
19 | ClCCCl | 0.0971% (inactive)
20 | NS(=O)(=O)c1ccc(NC(=O)CCC(=O)O)cc1 | -0.0116% [at 42.5 µM] (inactive)

Row | Structure (SMILES) | caspase-3/7 activation
21 | O=C(CS(=O)Cc1ccco1)NC/C=C\COc1cc(CN2CCCCC2)ccn1 (stereo not given) | 0.0894% [at 42.5 µM] (inactive)
22 | CC(COC(C)(C)C)OCCCO (stereo not given) | 0.671% (inactive)
23 | CC(=O)/C=C/C1C(C)=CCC(C)C1(C)C (stereo not given) | -1.22% (inactive)
24 | CCCCOC(=O)c1ccccc1 | 0.274% (inactive)
25 | Cc1ccccc1N=O | 0.0333% (inactive)
26 | CC(N)C(=O)OC(C)(C)Cc1ccc(Cl)cc1 (stereo not given) | 0.354% [at 42.5 µM] (inactive)
27 | CNC(=O)[C@H]1O[C@@H](n2cnc3c(NCc4cc(Cl)ccc4OCc4cc(C)no4)ncnc32)[C@H](O)[C@@H]1N | 0.0238% (inactive)
28 | CC(=O)Nc1ccc(S(=O)(=O)Nc2ccc([N+](=O)[O-])cc2)cc1 | 0.539% [at 42.5 µM] (inactive)
29 | FC(F)(F)c1ccccc1-n1ccnc1 | 0.493% [at 42.5 µM] (inactive)
30 | OC[C@H](Cc1cccc(O)c1)[C@H](CO)Cc1cccc(O)c1 | -0.202% (inactive)
31 | CC(=O)c1ccc2c(c1)Cc1ccccc1-2 | -3.42% (inactive)
32 | CNS(=O)(=O)CCc1ccc2[nH]cc(C3CCN(C)CC3)c2c1 | 0.392% [at 42.5 µM] (inactive)
33 | Nc1cccc(O)c1 | 1.13% (inactive)
34 | CC(=O)N[C@@H](CCC(=O)O)C(=O)O | -0.469% [at 42.5 µM] (inactive)
35 | CN(C)C(=O)CNC(=O)Cc1ccccc1 | 1.08% [at 42.5 µM] (inactive)
36 | Cc1cccc(C)c1OCC(C)N (stereo not given) | -0.007% [at 42.5 µM] (inactive)
37 | Cc1cccc(OCC(O)CNC(C)(C)C)c1C (stereo not given) | 1.56% [at 42.5 µM] (inactive)
38 | CN1C(C)(C)CCCC1(C)C | -0.0874% [at 42.5 µM] (inactive)
39 | COc1ccc(OC)c(Cl)c1 | 0.0399% (inactive)
40 | O=C(O)CCSSCCC(=O)O | 0.277% (inactive)
